From PubChem
FBPA Giardia inh: blocks Giardia fructose-bisphosphate aldolase activity | Potency, µM (doses to about 59.6 µM), most hits filed as inhibitors | A8B2U2 | purified Giardia FBPA | hit rate 0.71% among 290,000; further: nearly all actives have a fitted effect of over 55% in size
Target sequence (A8B2U2 whole entry, looked up): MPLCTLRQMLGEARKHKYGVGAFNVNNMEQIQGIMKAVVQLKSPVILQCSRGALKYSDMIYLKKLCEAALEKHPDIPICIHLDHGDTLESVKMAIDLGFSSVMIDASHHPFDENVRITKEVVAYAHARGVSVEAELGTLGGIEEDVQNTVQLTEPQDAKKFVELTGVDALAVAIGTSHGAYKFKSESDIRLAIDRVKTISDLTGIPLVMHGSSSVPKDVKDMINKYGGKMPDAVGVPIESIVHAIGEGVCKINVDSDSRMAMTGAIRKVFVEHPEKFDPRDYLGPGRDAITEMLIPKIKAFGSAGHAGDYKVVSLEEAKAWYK
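40 nM FBPA preincubated 10 min at RT with compound (up to 57.5 uM final), then substrate plus GAPDH/TPI/NAD/arsenate coupling and diaphorase/resazurin added. Fluorescence read after 20 min at RT, 525/598 nm.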
FMDV antiviral: foot and mouth disease virus antiviral activity. hit rate 1.2% among 410,000. Potency, µM (titrated, usually from 57.9 µM), hits mostly inhibitors. FMDV antiviral cell-based qHTS; calls by dose curve; tested in HEK293T cells; further: read-out not given here; nearly all actives have a fitted effect of over 45% in size
HCMV inh: human cytomegalovirus inhibition | HFF cells, HCMV-luciferase reporter, 72 h; active compounds read low | activity change, negative = inhibition, % at 57.5 µM | hit rate 4.5% among 410,000; in the data active means activity change below about -60%; inconclusive means no clear call, values can overlap the other calls; inactive means above about -39%
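Cell-based, HFFs, 1000 cells/well, 16 h 37C; cpds in DMSO + HCMV-luc, MOI 1 PFU/cell; 72 h 37C; OneGlo luminescence after 5 min RT; norm. to buffer vs Salinomycin 10uM.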
MARV entry inh: blocks Marburg virus binding to or entry into cells; Marburg virus pseudotyped entry inhibition, cell reporter; Potency, µM (doses to about 37.8 µM), hits mostly inhibitors; hit rate 1.8% among 300,000; AID 540276; calls by dose curve; tested in HEK293 cells
HCV inh: HCV inhibition | Potency, µM (top dose mostly 41.8 µM), hits mostly inhibitors | Huh7.5.1 HCVcc-Cre infection, luciferase reporter, 44 h | hit rate 3.4% among 340,000
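Whole-lifecycle infectious HCVcc-Cre system; cells 1,000/well, compound then virus (~0.5 moi) added 4 h after plating, 44 h culture. Luciferase read 15 sec following 15 min substrate incubation, room temp.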
Lassa entry inh: Lassa virus entry inhibition; AID 540256; Lassa virus pseudotype entry inhibition, cell reporter; hit rate 1.2% among 300,000; Potency, µM (doses to about 37.9 µM), usual class: inhibitors; calls by dose curve; tested in HEK293 cells; further: nearly all actives have a fitted effect of over 50% in size
A number is an active result; i = inactive; ? = inconclusive; nt = not tested or not shown; + = active, no number; ! = a repeat was not active; [ ] = remark or other dose. Rows were chosen to be rich in hits. Some 8.3% of all compounds tested hit in one or more screens of this group. Unless noted, the call rests on the fitted dose curve; in most records, active means well fitted curve in the direction sought with a large enough effect; inconclusive means small, poorly fitted or top-dose-only effect, or another doubt; inactive means no such curve, though single readings can be large; an effect the other way counts as inactive or inconclusive.

SMILES | FBPA Giardia inh | FMDV antiviral | HCMV inh | MARV entry inh | HCV inh | Lassa entry inh
CCc1cccc(C)c1NC(=O)CN1C(=O)c2ccccc2Sc2ncccc21 | nt | i | i | nt | nt | i
COc1ccc(OC)c(CCNC(=O)c2cc3c(-c4ccccc4F)nn(C)c3s2)c1 | nt | ? | -90 | ? | nt | ?
Cc1cc(C)c(S(=O)(=O)Oc2ccccc2[N+](=O)[O-])c(C)c1 | nt | i | ? | ? | 10µM | 3.16µM
Cc1cc(NC(=O)CSCC(=O)Nc2ccc(Cl)c(C(F)(F)F)c2)no1 | nt | i | i | i | i | i
C=CCN1CC[C@]23c4c5ccc(O)c4OC2C(=O)CC[C@@]3(O)C1C5 (some centres undefined) | i | i | i | nt | 2.5µM | nt
CCOC(=O)c1oc2ccc(S(=O)(=O)n3nc(-c4ccc(Br)cc4)cc3N)cc2c1C | nt | i | i | i | nt | ?
CCN(CC)CCCNC(=O)c1cc2c(-c3cccc(OC)c3)nn(C)c2s1 | i | i | i | nt | 11µM | nt
NC(=O)C1CCN(C(=O)c2ccc3c(c2)N(Cc2cccc(Cl)c2)C(=O)c2ccccc2S3(=O)=O)CC1 | nt | i | i | nt | nt | ?
CC#CCOCC/C=C1/c2ccccc2C(OC)C1C (centres undefined) | i[12.9 µM] | nt | nt | nt | nt | nt
O=C(NCc1cccnc1)Nc1cccc(NC(=O)NCc2cccnc2)c1 | i | i | i | i | i | i
COC(=O)C/C=C\[C@H](C)[C@H](CO)NS(=O)(=O)c1ccc(C)cc1 | i[12.9 µM] | nt | nt | nt | nt | nt
COc1ccc(CCNC(=O)c2cnn(-c3ccc(F)cc3)c2C2CCN(C(=O)OC(C)(C)C)CC2)c(OC)c1 | nt | i | i | nt | nt | ?
O=S(=O)(c1ccc(Br)cc1)N1CCn2cccc2C1c1ccc(Br)cc1 (centres undefined) | nt | ? | i | nt | nt | i
COc1ccc(Cn2c(SCC(=O)NCc3ccco3)nc3ccsc3c2=O)cc1 | i | i | i | ? | 2.5µM | i
CC(C)(C)c1cc(C=C(C#N)C#N)cc(C(C)(C)C)c1O | i | 4µM! | -100 | 2.1µM | ? | 0.41µM
COc1ncnc2sc(-c3ccccc3)cc12 | i | i | i | i | ? | i
Clc1ccccc1-c1nc2c(NCc3ccccc3)nccc2[nH]1 | nt | nt | i | nt | nt | nt
O=S(=O)(NCC1CCCO1)c1ccc(-c2ccc(S(=O)(=O)NCC3CCCO3)cc2)cc1 (centres undefined) | i | i | -93 | i | ? | nt
O=C(NCc1ccccc1)C1C(c2ccc3c(c2)OCO3)=Nc2ccccc2N1C(=O)c1ccco1 (centres undefined) | nt | i | -62 | nt | nt | nt
CCOC(=O)c1c(C)[nH]c(C)c1S(=O)(=O)NCC(=O)Nc1cccc(SC)c1 | nt | i | i | nt | nt | i
COC(=O)C1=C(N)Oc2cc(C)n(Cc3ccco3)c(=O)c2C1c1cccc(Cl)c1 (centres undefined) | i | i | i | ? | 8.91µM | i
Cc1ccccc1OCCNc1cc(N2CCNCC2)ccc1[N+](=O)[O-] | i | nt | nt | nt | nt | nt
Cc1ccc(C)c(N2CCN(CCCNC(=O)Cn3cccc3C(=O)c3ccccc3C)CC2)c1 | i | ? | -94 | ? | 11µM | ?
CCNC(=S)NN=C1c2ccccc2-c2ccccc21 | i | i | i | i | 15.8µM | i
CC(C)(C)OC(=O)NC(Cc1ccccc1)C(O)c1ccco1 (centres undefined) | i | nt | nt | nt | nt | nt
SMILES | FBPA Giardia inh | FMDV antiviral | HCMV inh | MARV entry inh | HCV inh | Lassa entry inh
COC(=O)N1C(=O)[C@](c2ccccc2)(C2CCCCC2)N1C(=O)OC | i | i | i | nt | i | nt
COC(=O)c1ccccc1COc1cccn2c(N(C)CC3CC3)c(C)nc12 | nt | i | -99 | nt | nt | nt
C=CCC(NCc1ccccc1)c1ccco1 (centres undefined) | i | i | i | i | i | i
CCSc1cc(N2CCCC2)nc(-c2cccc(C)c2)n1 | i | i | -62.4 | ? | ? | ?
Cn1c(NCCCN2CCOCC2)nc2c1c(=O)n(Cc1ccc(Cl)cc1Cl)c(=O)n2C | i | ? | ? | ? | 11µM | i
Cc1ccc(/C=N/NC(=O)C2CC(=O)N(c3ccccc3)C2)s1 (centres undefined) | i | i | ? | i | i | ?
O=c1[nH]c(SCc2nc3ccccc3c(=O)n2-c2ccccc2C(F)(F)F)nc2ccccc12 | i | 17.8µM | ? | i | i | i
CNC(=S)N/N=C(\C)c1ccccc1 | ? | i | -97 | i | i | ?
O=C1C(Cl)=C(NC2CCc3ccccc32)C(=O)c2ncccc21 (centres undefined) | i | nt | nt | nt | nt | nt
O=C1CCCN2N=C(SCC(=O)Nc3cccc(C(F)(F)F)c3)SC2=N1 | i | i | -86.5 | ? | 6.31µM | i
Cc1ccc(Cn2ccsc2=NC(=O)COC(=O)C(C)C)cc1 | nt | i | ? | i | i | i
CN(Cc1ccccc1)C(=O)[C@H](Cc1ccc2ccccc2c1)NC(=O)[C@@H]1CCCN1C(=O)Nc1ccccc1[N+](=O)[O-] | i | i | nt | nt | nt | nt
COC(=O)c1cnn(-c2ccc(Cl)cc2)c1/C=N/NC(N)=S | i | 14µM | ? | ? | ? | ?
CCC(=O)N1CCc2cc(Br)cc(S(=O)(=O)CCC(=O)NCC3CCCO3)c21 (centres undefined) | i | i | -109 | ? | i | i
CN(C)S(=O)(=O)c1cccc(C(=O)Nc2ccc(S(=O)(=O)N3CCCC3)cc2)c1 | i | i | i | nt | i | nt
O=C(c1ccc2c(c1)N(Cc1ccc(Cl)cc1)C(=O)c1ccccc1S2(=O)=O)N1CCN(Cc2ccccc2)CC1 | nt | i | i | ? | nt | ?
CC(=O)c1ccc(Nc2nc(C(N)Cc3ccc(C(F)(F)F)cc3)cs2)cc1 (centres undefined) | nt | i | -60.6 | nt | nt | nt
Cc1cc(NC(=O)COC(=O)c2cccc(O)c2)no1 | i | i | -65 | nt | i | nt
COc1cc(C(=O)NCc2cccnc2)ccc1OCC(=O)Nc1cccc(C(F)(F)F)c1 | nt | 11.2µM | -73.2 | ? | ? | ?
COc1ccc(CCC(=O)N/N=C(\C)c2ccc3c(c2)OCO3)cc1 | nt | i | i | i | i | 0.35µM
CC(C)=CCC[C@](C)(O)C1CC[C@]2(C)[C@@H]1CC[C@@H]1[C@@]3(C)CCC(=O)C(C)(C)[C@@H]3CC[C@]12C (some centres undefined) | i | nt | nt | nt | nt | nt
NC(Cc1ccc(C(F)(F)F)cc1)c1csc(Nc2ccc(C(=O)c3ccccc3)cc2)n1 (centres undefined) | nt | i | -63.1 | nt | nt | nt
COc1cccc(CNC(=O)[C@H]2CCCN2C(=O)[C@H]2CCCN2C(=O)c2ccc(C)cc2)c1 | nt | nt | i | nt | nt | nt
COP(=O)(OC)OC(C(=O)c1ccccc1)c1ccc(Cl)cc1 (centres undefined) | nt | i | i | nt | nt | nt
CCCOC(=O)c1ccc(Oc2cn[nH]c2-c2ccc(OCC)cc2O)cc1 | i | ? | i | ? | ? | 7.9µM
Cc1cc(NC(=O)c2cn(C3CCCCC3)c(=O)c3c2c2ccccc2n3C)no1 | i | ? | i | nt | 11.2µM | nt
CCOC(=O)[C@]12CCCC=C1N(Cc1ccc3c(c1)OCO3)C(=O)[C@H](CC(=O)NCc1cccc(C(F)(F)F)c1)C2 | nt | i | -65.2 | nt | nt | nt
Cc1nnc(C)c2c(C)n(C(C)c3ccccc3)c(C)c12 (centres undefined) | ? | ? | ? | i | 10µM | i
CCOc1cc(/C=C(/C#N)C(=O)Nc2ccc(O)cc2)cc(Br)c1O | i | i | -60.7 | ? | i | ?
CCC(CC)NCc1ccc2c(c1)c1ccccc1n2CC | ? | i | i | ? | 13µM | ?
